High-throughput results (PubChem)
The list is not random: actives were taken first. Their share in the collection is about 3%.
KAT2A inh – blocks human GCN5L2 histone acetyltransferase; 390,000 tested, 0.21% active; AID 504327; Potency, µM (top dose mostly 58.9 µM), for the others: at the highest dose activity change, negative = inhibition, most hits filed as inhibitors; Q92830; GCN5L2 HAT assay, ThioGlo1 CoA-SH fluorescence; further: on the % scale 0 is the no-effect control and ±100 the full control effect
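Preincubate 20nM GCN5L2 with compound 15 min, RT → add 50uM ThioGlo1 + 75uM H3(1-25) + 70uM acetyl-CoA → read fluorescence 0 and 20 min. Primary qHTS; fluorescent artifacts likely.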
VDR inhibitor – inhibitors of human vitamin D receptor. P11473. AID 504847. VDR-SRC2-3 peptide fluorescence polarization, 2 h. 400,000 tested, 0.93% active. Potency, µM, inactives show max response, negative = inhibition, actives largely listed as inhibitors; further: on the % scale 0 is the no-effect control and ±100 the full control effect
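Measured by FP: displacement of SRC2-3 coactivator peptide from VDR by library compounds, following a two-hour ambient incubation.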
12-LOX inh – inhibitors of human 12S-lipoxygenase ALOX12; AID 1671190; Potency, µM (doses to about 108 µM), for the others: at the top dose activity change, negative = inhibition, hits mostly inhibitors; purified 12hLO, xylenol orange hydroperoxide absorbance; 580,000 tested, 1.1% active; further: on the % scale 0 is the no-effect control and ±100 the full control effect
Target sequence (P18054 whole entry, looked up): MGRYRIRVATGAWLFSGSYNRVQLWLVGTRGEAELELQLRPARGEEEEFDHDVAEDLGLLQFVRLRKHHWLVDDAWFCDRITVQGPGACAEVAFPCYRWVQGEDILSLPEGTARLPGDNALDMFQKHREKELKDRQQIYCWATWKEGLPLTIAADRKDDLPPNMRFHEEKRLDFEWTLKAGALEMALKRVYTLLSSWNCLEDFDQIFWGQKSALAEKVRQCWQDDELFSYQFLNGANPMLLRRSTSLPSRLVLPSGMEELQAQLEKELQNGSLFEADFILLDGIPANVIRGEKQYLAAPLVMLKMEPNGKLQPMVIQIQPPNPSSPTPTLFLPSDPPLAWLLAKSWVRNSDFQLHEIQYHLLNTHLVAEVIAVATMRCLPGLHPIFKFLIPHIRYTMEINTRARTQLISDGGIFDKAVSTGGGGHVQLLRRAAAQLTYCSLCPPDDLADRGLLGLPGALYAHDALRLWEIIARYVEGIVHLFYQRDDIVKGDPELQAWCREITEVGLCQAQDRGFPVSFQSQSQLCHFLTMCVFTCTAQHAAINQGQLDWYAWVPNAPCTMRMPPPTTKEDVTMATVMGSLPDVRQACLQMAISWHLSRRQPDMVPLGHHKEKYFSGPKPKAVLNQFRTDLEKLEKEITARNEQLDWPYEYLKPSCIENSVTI
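Purified human 12hLO (150 nM final) in 25 mM Hepes, 0.01% Triton X-100, pH 7.0 was preincubated 15 min at room temperature with compound. Then 40 uM arachidonic acid was added, 30 min. Hydroperoxide was read by Fe-XO absorbance ratio 573/405 nm.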
PLK1 PBD inh – blocks phosphopeptide binding to human PLK1 polo-box domain; P53350; Plk1 PBD binding of FITC phosphopeptide, fluorescence polarization; Potency, µM, for inactives: max response, negative = inhibition, actives largely listed as inhibitors; 360,000 tested, 2.8% active; AID 720504; further: series mostly up to about 57 µM; on the % scale 0 is the no-effect control and ±100 the full control effect; nearly all actives have a fitted effect of over 65% in size
VDR inh confirm – confirmation of human vitamin D receptor inhibitors. shares compounds with VDR inhibitor. VDR-coactivator inhibition assay, qHTS confirmation. Potency, µM, actives largely listed as inhibitors. 840 tested, 89% active
VDR FP fluor – VDR (human) coactivator binding inhibition, fluorescein polarization; 840 tested, 48% active; VDR-coactivator binding, fluorescein fluorescence polarization; shares compounds with VDR inhibitor; Potency, µM (series often up to 57.1 µM), without a hit: at the highest dose activity change, negative = inhibition, usual class: inhibitors
VDR bla reporter – VDR (human) inhibition, cell-based beta-lactamase validation | shares compounds with VDR inhibitor | VDR beta-lactamase reporter cells, FRET ratio; cells co-treated with VDR agonist LG190178 | AID 602202 | Potency, µM (titrated, usually from 46.1 µM), without a hit: top-dose activity change, negative = inhibition, hits mostly inhibitors | 840 tested, 23% active; further: on the % scale 0 is the no-effect control and ±100 the full control effect
VDR viability – counter-screen for vitamin D receptor inhibitors: cytotoxicity; shares compounds with VDR inhibitor; cytotoxicity counter-screen, cell viability, qHTS; Potency, µM (doses to about 48.3 µM), inactives show at the highest dose activity change, negative = cytotoxicity, most hits filed as cytotoxic; 840 tested, 18% active; AID 602204;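 further: plate controls were DMSO for no effect and high-concentration cycloheximide for full effect; nearly all actives have a fitted effect of over 75% in size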
Numbers without * were called inactive; ? = inconclusive; / = not tested or not shown; [ ] = remark or other dose. The call rests on the fitted dose curve; in most records, active means well fitted curve in the direction sought with a large enough effect; inconclusive means small, poorly fitted or top-dose-only effect, or another doubt; inactive means no such curve, though single readings can be large; an effect the other way counts as inactive or inconclusive. Potency means the concentration at half of the fitted maximal effect.

SMILES | KAT2A inh | VDR inhibitor | 12-LOX inh | PLK1 PBD inh | VDR inh confirm | VDR FP fluor | VDR bla reporter | VDR viability
CCC(=O)Nc1c(C#N)c2nc3ccccc3nc2n1C1CCCCC1 | 0.8% | 6.4% | 6.8% | -0.1% | / | / | / | /
Cc1nnc(NC(=O)C2COc3ccccc3O2)s1 (stereo not given) | 0.7% | -13.9% | -5.8% | 21.2µM* | / | / | / | /
O=C(CCc1ncc(-c2ccc(F)cc2F)o1)Nc1ccncc1 | / | / | 12.9% | / | / | / | / | /
CN(CCc1ccccn1)[C@@H]1[C@H](O)[C@H](CO)O[C@@H]1CNC(=O)Nc1ccc(F)cc1F | / | / | 63.1% | / | / | / | / | /
O=[S@]1Oc2ccccc2-c2ccccc21 | / | 6.31µM* | ? | 2.12µM* | 4.74* | ? | -9.6% | 31.0%
O=C(Cc1n[nH]c(=O)c2ccccc12)NC1CCc2ccccc21 (stereo not given) | / | / | 4.6% | / | / | / | / | /
CCOC(=O)c1ccc(S(=O)(=O)Nc2cc(S(=O)(=O)N3CCOCC3)ccc2O)cc1 | ? | 44.7µM* | ? | 5.32µM* | 8.44* | ? | 0.3% | 2.6%
COc1cccc(/C=C/C(=O)c2cccc([N+](=O)[O-])c2)c1OC | -3.2% | 8.91µM* | 9.4% | ? | 3.77* | 3.16µM* | ? | ?
CCOC(=O)c1nn(-c2ccccc2C)c(=O)c2c(N)scc12 | -27.2% | 35.5µM* | ? | -14.2% | ? | ? | 21.1% | -27.4%
O=C(O)CCN1C(=O)/C(=C\c2ccncc2)SC1=S | -1.6% | -6.8% | -17.9% | 0.1% | / | / | / | /
CCS(=O)(=O)c1ncc(Cl)c(C(=O)N2CCN(c3cccc(Cl)c3)CC2)n1 | -5.3% | 8.91µM* | 0.5% | / | 2.82* | 2.82µM* | 2.91µM* | 9.47µM*
Cc1ccc(-c2c(C)sc(NC(=O)C3C4CCC(O4)C3C(=O)O)c2C(=O)OC(C)C)cc1 (stereo not given) | 5.9% | -13.3% | 0.0% | ? | / | / | / | /
COc1ccccc1C1=NS(=O)(=O)N(C)C(C(=O)Nc2cccc(O)c2)=C1 | / | / | -41.2% | / | / | / | / | /
CCOC(=O)c1c(NC(=O)c2ccco2)n(C2CCCCC2)c2nc3ccccc3nc12 | -9.4% | ? | ? | -22.8% | 3.16* | ? | -20.3% | -7.4%
Cc1nc2scc(C)n2c(=O)c1S(=O)(=O)NCCc1ccc(Cl)cc1 | -4.5% | 13.3% | -21.5% | -7.5% | / | / | / | /
O=C(Cc1ccccc1Cl)NC1(O)C(=O)c2ccccc2C1=O | 0.3% | 50.1µM* | ? | -22.6% | 10.6* | -17.2% | 8.1% | 4.1%
Cc1cc(NC(=O)c2ccco2)ccc1NC(=O)c1ccco1 | -8.9% | -12.0% | ? | -13.0% | / | / | / | /
CC/C=C(/C)C(=O)NCc1ccc(C(=O)NC(C)CC)cc1 (stereo not given) | / | / | -14.3% | / | / | / | / | /
COc1ccccc1CNc1cc(-c2ccoc2)ncn1 | -12.8% | 15.8µM* | ? | / | ? | -5.0% | 4.8% | 9.7%
O=S(=O)(c1cccs1)N1CC(c2noc(C3CCCN3CC3CC3)n2)C1 (stereo not given) | / | / | -4.6% | / | / | / | / | /
COc1ccc(-c2csc3nc[nH]c(=O)c23)cc1OC | 1.1% | -15.8% | 79.2% | -4.5% | / | / | / | /
c1ccc(CCc2nn3c(Cn4cnc5ccccc54)nnc3s2)cc1 | -11.4% | ? | ? | 6.7µM* | 22.4* | 20µM* | -3.1% | -9.0%
Cc1ccc(-c2ccc(/C=C3\C(=O)ON=C3c3ccccc3)o2)c([N+](=O)[O-])c1 | ? | 28.2µM* | 4.47µM* | 1.68µM* | 3.77* | ? | 18.4µM* | 13µM*
O=c1c(Cl)c(Cl)cnn1Cc1nnc(-c2ccc(Cl)cc2)o1 | -17.3% | ? | -14.9% | ? | ? | ? | ? | ?
CC(=O)OC[C@@]1(O)C[C@]23CCC4c5ccoc5CC[C@@]4(C)C2CCC1C3 (stereo not given in full) | 4.9% | -3.0% | / | / | / | / | / | /
